High-throughput results (PubChem BioAssay)
Myeloid diff MLP – promotes myeloid progenitor differentiation | ER-HoxA9 myeloid progenitors, lysozyme-GFP differentiation, flow cytometry | calls only at 10 µM | 360,000 tested, 1% active;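 active means normalized GFP-positive differentiation at or above the plate's own cutoff, the solvent-only control mean plus 3 SD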;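 further: cells exposed to compound for four days before flow analysis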
GC-A act – GC-A (human) enzyme activation; HEK293 GC-A cells, cGMP TR-FRET, EC30 ANP; 0% at EC30 ANP, 100% saturating ANP; 370,000 tested, 0.14% active; activation, % at 10 µM; P16066; AID 1671463; in the data active means activation above about 40%
Granule exo inh – blocks lytic granule exocytosis; TALL-104 LAMP-1 surface exposure, flow cytometry; cells stimulated with thapsigargin and PMA; inhibition, % at 10 µM; 360,000 tested, 0.66% active;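 active means inhibition above about 55%, limit read from the data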
GC-B act – GC-B (human) receptor activation. P20594. HEK293-GC-B cells, CNP EC30, cGMP TR-FRET; 0% at EC30 CNP, 100% saturating CNP. activation, % at 10 µM. 370,000 tested, 0.11% active. AID 1920062;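 active means activation at 10 µM reaching about 35% in either raw or pattern-adjusted values, limit read from the data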
Myeloid diff CP1 – promotes myeloid progenitor differentiation; 2,300 tested, 2% active; calls only; shares compounds with Myeloid diff MLP; ER-HoxA9 myeloid progenitors, GFP/Mac1 double-positive flow;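 active means share of green or green-and-red cells above 9 and 9% in run 1 or 4 and 3% in run 2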
GFP autofluor – compound fluorescence in myeloid differentiation counter-screen | shares compounds with Myeloid diff MLP | ER-HoxA9 myeloid progenitors, no estrogen, GFP autofluorescence flow cytometry; vehicle wells 0%, positive control 100% | fluorescence response, % (test concentration not listed) | 2,300 tested, 7.4% active | AID 651707;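 active means over 5% cells positive for green fluorescent reporter, or over 2% positive for both it and APC stain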
Numbers stand for hits; 0 = inactive; ? = inconclusive; - = no result shown; + = active, no number. A selection: hits, their analogues and other compounds. The true share with any hit is near 1.8%.

SMILES | Myeloid diff MLP | GC-A act | Granule exo inh | GC-B act | Myeloid diff CP1 | GFP autofluor
Cc1ccc(/C=N/NC(=O)c2cc3c(s2)CCCC3)o1 | 0 | 0 | 0 | 0 | 0 | 0
CC(C)N1CCCCC(NC(=O)c2ccc(Cl)cc2Cl)C1=O (stereo not given) | - | 0 | - | 0 | - | -
COc1ccc(-c2nnc(NC(=O)c3ccc(S(=O)(=O)N4COCC4(C)C)cc3)o2)cc1 | 0 | 0 | 0 | 0 | 0 | 5.3
O=C(Nc1ccc(Oc2ccccc2)cc1)C1CCCN1S(=O)(=O)c1cccc2cccnc12 (stereo not given) | - | 0 | - | 0 | - | -
COc1ccc(OC)c(-n2c(O)cnc2Nc2nc(C)cc(C)n2)c1 | 0 | 0 | 0 | 0 | 0 | 0
CCN1C(=O)[C@H]2[C@H]3CN=C(SCC4CC4)N3[C@@](Cc3ccccc3)(C(=O)OC)[C@H]2C1=O | 0 | 0 | 0 | 0 | 0 | 0
NC(=O)CC[C@H](NC(=O)c1ccc(F)cc1)C(=O)OCC(=O)Nc1c(F)c(F)c(F)c(F)c1F | 0 | 0 | 0 | 0 | - | -
CC1(C)O[C@H]2CC(=O)OC[C@@]23C1CC(=O)[C@]1(C)C3CC[C@@]2(C)[C@H](c3ccoc3)OC(=O)[C@H]3O[C@]321 (stereo not given in full) | + | 0 | 0 | 0 | 0 | 0
Cn1ccnc1SCC(=O)Nc1cc(C(F)(F)F)ccc1N1CCOCC1 | 0 | 0 | 0 | 0 | 0 | 0
Cc1cc(=O)oc2cc(OCc3ccc(S(=O)(=O)N4CCOCC4)cc3)ccc12 | + | 0 | 0 | 0 | 0 | 0
COc1ccc([C@H]2CN(c3ccccc3)C(=O)[C@@H]2CC(=O)Nc2ccccc2)cc1 | 0 | 0 | 0 | 0 | - | -
CCc1nc2ccc(C(=O)NCCc3ccccn3)cn2c1N(C)Cc1ccc(N(C)C)cc1 | 0 | 0 | 0 | 0 | - | -
Cc1cc(C)cc(N2C(N)=NC(N)=NC2c2ccccc2F)c1 (stereo not given) | 0 | 0 | 0 | 0 | 0 | 0
CC(C)c1nc(SCC(=O)N2CCN(c3ccccc3)CC2)c2c(=O)n(C)c(=O)n(C)c2n1 | ? | 0 | 0 | 0 | - | -
CCCCCCCNc1cccc(C)c1 | 0 | 0 | 0 | 0 | 0 | 0
Cc1ccc(CNC(=O)COC(=O)c2nc(-c3ccccc3)oc2C)cc1 | 0 | 0 | 0 | 0 | 0 | 0
CC(=O)N1CCN(C2=NC(=O)N(c3ccc(Br)cc3)C(=O)C2)CC1 | - | 0 | - | 0 | - | -
COc1ccc(-c2sc(Nc3ccccc3)n[n+]2-c2ccc(F)cc2)c(C)c1C | 0 | 0 | 0 | 0 | 0 | 4.2
N#C/C(=C\c1ccc(/C=C(/C#N)c2nn(CCO)c(N)c2C#N)cc1)c1nn(CCO)c(N)c1C#N | 0 | 0 | 0 | 0 | 0 | 0
CN(C)CCCn1c(N)c(C#N)c2nc3ccccc3nc21 | 0 | 0 | 0 | 0 | 0 | 0
CCCc1nc2ccc(NC(C)=O)cc2c(=O)n1Cc1ccc(Cl)cc1 | 0 | 0 | 0 | 0 | - | -
O=C(N[C@@H]1C/C=C\C[C@@H](CC(=O)N(CCO)Cc2ccccc2)C(=O)NCCOC1=O)OCC1c2ccccc2-c2ccccc21 | 0 | - | 0 | - | - | -
Nc1[nH]c2cc(Cl)ccc2c1C(=O)N1CCOCC1 | - | 0 | - | 0 | - | -
O=C(CCc1nc2ccccc2c(=O)[nH]1)N1CCCc2ccccc21 | + | 0 | 0 | 0 | 0 | 0
O=C(CSc1nnc(CNC(=O)c2ccco2)o1)Nc1cccc(Cl)c1 | + | 0 | 0 | 0 | 0 | 0
SMILES | Myeloid diff MLP | GC-A act | Granule exo inh | GC-B act | Myeloid diff CP1 | GFP autofluor
OCCCNc1cc(-c2ccnc(Nc3cccc(Cl)c3)n2)ccn1 | 0 | 0 | 0 | 0 | 0 | 0
COc1ccc(NC(C)(C)c2nnnn2-c2c(C)cccc2C)cc1 | 0 | 0 | 0 | 0 | 0 | 0
Cc1ccc(NC(=O)CN2C(=O)N/C(=C/c3ccc(C)o3)C2=O)cc1 | 0 | 0 | 0 | 0 | - | -
COC(=O)[C@]12C[C@H](CC(=O)NCCCN3CCCC3=O)C(=O)N(Cc3ccco3)C1=C[C@H](C1CCCC1)O[C@@H]2C | - | 0 | - | 0 | - | -
CC(=O)Nc1cccc(-c2nc3ccccc3n2C(C)C(=O)NC(C)(C)C)c1 (stereo not given) | 0 | 0 | 0 | 0 | - | -
COc1ccc(CN2C[C@@H](CO)O[C@@H](n3cnc4c(NCc5cc(OC)c(OC)c(OC)c5)ncnc43)C2)cc1 | 0 | 0 | 0 | 0 | - | -
CCCCCC(=O)N1C[C@@H](O)[C@H](n2cc(COC(=O)c3ccccc3)nn2)C[C@@H]1c1ccc(OC)cc1 | 0 | 0 | 0 | 0 | 0 | 0
CCCn1c(SCC(=O)Nc2ccccc2Cl)nc(O)cc1=O | 0 | 0 | 0 | 0 | 0 | 0
O=C(CCc1ccccc1)N[C@H]1[C@H](O)CCC[C@@]12C(=O)N(Cc1ccccc1)c1ccc(-c3ccccc3)cc12 | - | 0 | - | 0 | - | -
